{
  "source": "the supplement of paper PMC12632987",
  "binders": {"B1": {"name": "GBRAP_166_4906 (protein)", "chain": "MKEEKIEELIERAEELIEELKEADEEEALELLIEIGEVLRELKELGASEEEILELVRRTLEAVKERGLSVRVAAGIIAEVADFDEEMREKLDEIAREVEA"}, "B2": {"name": "GBRAP_78_6635 (protein)", "chain": "EVEELIDKALEKVSEAAKAALKLPLDLRAEVLDELSDAAVELVEAEEGEDKEEELEEALEELEEALEIVEENDSPLTEEIKKLLEEAIELVKKAIEELKE"}, "B3": {"name": "GBRAP_52_6046 (protein)", "chain": "MEEEARKLAKELLELVLEGKEEEARKLAREIAETKNEEEILKIAEELAKLVLEGDKETAEAGIKAAEIMAEELEKAGRDEGLADLILATVYGAAYKRLQK"}, "B4": {"name": "GBRAP_160_4784 (protein)", "chain": "MERVEKVAKRFREAAKRALELSKGETAENRANIVDVELGSAILELEEEGLLNDEEEEVAAEVRDELVAEILANPNLTDEELKALLEKAVEELRKRLEELE"}, "B5": {"name": "GBRAP_160_4344 (protein)", "chain": "SEEKEKLLKFVDEEFEEAIELIKGESIEQRKVIISGTFGEILMELSESPIISDELEDEVREIEDELLEYLDKNPDLSEEEIKELIKEAREKVKEAIEKHT"}, "B6": {"name": "GBRAP_35_5577 (protein)", "chain": "EDEEMLLETVEDLAEATIEAIKEGNLDLAIALLKAFLRTAKIAIEDLKNNKEALEKIAELLEKVIEEIKKYLSDNPEVQELKKELEELLKEAKEKLKKVK"}, "B7": {"name": "GBRAP_35_5576 (protein)", "chain": "EDKEMLLETVEDLAEATIEAIKEGDVDLAIALLKAFLRTAKLAVEELENDLEALEKIAELLKKVIEEIKKHLADNPEMQKLLKELEKLLKEVKEKAEKVK"}, "B8": {"name": "GBRAP_52_5857 (protein)", "chain": "SSARMRALAEELLALRLAGKEEELEARVKELVATLSEEEILALLEELAALAKEADKEGAEAILDVAELLADEAEEAGFDEDELSYALAEVAAAAYKQLQK"}, "B9": {"name": "GBRAP_128_3469 (protein)", "chain": "MTEEAVERTRKILEEMKKASPEEARELFKELFEWLLTLPLEVVEAVVEEIEKHLPELSAEKLEILAEVADEAMPKATPEKAALLADLRSSALLEAEKLEE"}, "B10": {"name": "GBRAP_35_5506 (protein)", "chain": "DSMSTIADMLVATIDDTVLAIPDLDVETAVQISRQLIRSAREVAEDLKDDPEGLKRLRDSMERLRDALVKHYGDNPLAQEAIKEIDELIKELEERIKEAE"}, "B11": {"name": "GBRAP_128_3267 (protein)", "chain": "MNPEVVAYAEAFVEKLKAAGPEEAKKLADELMEKLKTMSLEEVEQFVEVLEKKLKELSVEKLEILADAARKHRDEFSPEKANLVAGLEVEALNEAVEKEE"}, "B12": {"name": "GBRAP_160_3969 (protein)", "chain": "SEEVEKLLKEIDEIFEEAKEMIVGESFENRLTIVRVAVGEVLLLLSENPLVSDEAEDKVDEIGDELIATIEANPDLTEEEIKELIDKAEEEIKKIIKEDA"}, "B13": {"name": "GBRAP_125_3096 (protein)", "chain": "HMEEILEALKLLAKALGFSEEEAEELARLAANSSVKQTLYALFAAEGYEELADLVEKLTEEQAKEVLLELAKWLKENPNASKEEVVKKAKELAKKALAKA"}, "B14": {"name": "GBRAP_160_4666 (protein)", "chain": "MEELEKLMKELEEIAKEAVEMTKGQSHEERVAIIRVMKGEIILELEESKIATDEVVDYADELGDELIAYVAANPDLTEEELQELLDKMLKEIEEKLKEEL"}, "B15": {"name": "GBRAP_128_3471 (protein)", "chain": "AVEEARKRTEEIMEKMKEANDEEFKKLAEELAEWLLTLPVEEVEAAVEVIKEHLPELSAEKLEILADVLDKAMPKATPEKAALFADVRSEALLLAEEKEE"}, "B16": {"name": "GBRAP_166_4959 (protein)", "chain": "SLEEVRARLEAALAAFEAEGASLSLEERRDRLVEIAELLGEAARAGLPREELLEAAVRLLLLARAAGLSPAFVEAALVNIAGLPVELVDEALARAEALAA"}, "B17": {"name": "GBRAP_26_5483 (protein)", "chain": "REREILDELEAKVKAILADEPAEVRAAVVAEAIDALIEFAEVVEANINDEEKIEKAKKEALEEMRKFLEDLGIPEDKREKVVKALAEALEKVEKAIKEEA"}, "B18": {"name": "GBRAP_160_4794 (protein)", "chain": "SERIEKVAEIFREEAERALEMARGETVEERVAIFDVELGSAIMEAIEEGLLNDEEEDIAIEVRDELVEEVRRNPELTEEELRELARRKIEELRERLEELE"}, "B19": {"name": "GBRAP_9_7151 (protein)", "chain": "MEELFKKVKEILEDAFEEVKEVVPEEVKPIVDEKREEVLKRLEELAKDPNVTKEELKEEAKELVDEFEEAIKEKVDEETAKMVEAIALTAKLEIEEVAEE"}, "B20": {"name": "GBRAP_160_4217 (protein)", "chain": "MELVEKLVEIVREEFEEALELIEGESEEERRVILDVAVGNVILEAMEIPGVTDEMEEVVEEKSRELAEELLEARDKSEEERRKLIEERVEELREELEKLE"}, "B21": {"name": "GBRAP_160_4215 (protein)", "chain": "DEIVEKLVEIAREEFEEALELIEGESEEERRVILDVAVGNVILEASEIPGVTDEMEETVDRMSEELARELLEAAGESEEERRALIEERTEELRKELKKLA"}, "B22": {"name": "GBRAP_160_4218 (protein)", "chain": "MELVKKLVEIVREEFEEALELIEGESPEERRVILDVAVGNVILESMEIEGVTDEMEETVEEMSEELAEELLEAADESPEERRELIEERVEELEKELKKLE"}, "B23": {"name": "GBRAP_160_4516 (protein)", "chain": "SPKLERIEKLVEEARERIIEVIDEGDVEAAITVAAVEFGEVIMEIAEDESMSDEAEDAAAEIRDKLVEELKKAKDASKEEKKKIVEEKSKELIEKLKKLS"}},
  "note": "The full ranking holds about 4,500 sequences; the median of “median log2 fold change of GCK-ALFA target abundance (FLAG IP / Myc IP barcode read proportion)” is about 0.078, and the lowest 2% start at about -0.6. The entries come from a sample that favours the lowest values as a whole.",
  "data": [
    {"biological_target": "GABARAP, O95166", "sequence (O95166 whole entry, the tested form may be a part)": "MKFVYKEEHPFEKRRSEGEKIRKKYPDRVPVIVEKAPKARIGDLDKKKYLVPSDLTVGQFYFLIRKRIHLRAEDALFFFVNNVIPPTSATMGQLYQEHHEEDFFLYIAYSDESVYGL", "experiment": "median log2 fold change of GCK-ALFA target abundance (FLAG IP / Myc IP barcode read proportion) (log2 ratio); each designed protein is fused to an ALFA-tag nanobody in HEK293 cells to bring the named protein to FLAG-tagged glucokinase (GCK); Myc marks an untargeted standard; higher = target protein stabilised (more abundant)", "conditions": "target protein: 3xFLAG-MCP-GCK-ALFA reporter; HEK293 landing pad (RPLP)", "how_it_was_run": "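Sequencing of reverse-transcribed, amplified circular RNA barcodes from anti-FLAG and anti-Myc immunoprecipitates provided the readout for an ALFA-nanobody-fused binder library recombined into HEK293 landing-pad cells. Those cells were induced with 2 μg mL^−1 doxycycline, transfected with a plasmid expressing a FLAG-tagged target and a Myc-tagged standard, and lysed after 48 h. Target abundance is the per-binder median log2 ratio of FLAG to Myc barcode read proportions. Only barcodes at a proportion of ≥10^−7 in both replicates and binders with ≥3 barcodes per replicate were kept, with a 10^−6 pseudocount added before the two replicates were pooled.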", "values": [
      {"binder": "B1", "median log2 fold change": -0.128},
      {"binder": "B2", "median log2 fold change": -1.21},
      {"binder": "B3", "median log2 fold change": -0.00871},
      {"binder": "B4", "median log2 fold change": 0.242},
      {"binder": "B5", "median log2 fold change": -0.232},
      {"binder": "B6", "median log2 fold change": 0.248},
      {"binder": "B7", "median log2 fold change": -1.27},
      {"binder": "B8", "median log2 fold change": -0.305},
      {"binder": "B9", "median log2 fold change": 0.314},
      {"binder": "B10", "median log2 fold change": -0.631},
      {"binder": "B11", "median log2 fold change": 0.119},
      {"binder": "B12", "median log2 fold change": -0.61},
      {"binder": "B13", "median log2 fold change": 0.229},
      {"binder": "B14", "median log2 fold change": -1.11},
      {"binder": "B15", "median log2 fold change": 0.298},
      {"binder": "B16", "median log2 fold change": 0.117},
      {"binder": "B17", "median log2 fold change": 0.341},
      {"binder": "B18", "median log2 fold change": 0.169},
      {"binder": "B19", "median log2 fold change": 0.225},
      {"binder": "B20", "median log2 fold change": -0.6},
      {"binder": "B21", "median log2 fold change": -0.331},
      {"binder": "B22", "median log2 fold change": -0.299},
      {"binder": "B23", "median log2 fold change": 0.404}
    ]}
  ]
}
